Laboratory results published in ChEMBL document CHEMBL3988442, “University of Dundee, Small-Polar-MMV Screening Library” (2021).
For some of these results: Results with a measured potency or affinity are listed apart.

Tests used:
[1] = target: T1, Methionyl-tRNA synthetase, putative (Leishmania donovani (strain BPK282A1)) (UniProt E9BF75); assay: Leishmania donovani Methionine tRNA synthetase (LdMetRS):v7. Dose response assay; type: functional; design: conc 80 nM, time 150 minutes
T1 sequence (whole entry): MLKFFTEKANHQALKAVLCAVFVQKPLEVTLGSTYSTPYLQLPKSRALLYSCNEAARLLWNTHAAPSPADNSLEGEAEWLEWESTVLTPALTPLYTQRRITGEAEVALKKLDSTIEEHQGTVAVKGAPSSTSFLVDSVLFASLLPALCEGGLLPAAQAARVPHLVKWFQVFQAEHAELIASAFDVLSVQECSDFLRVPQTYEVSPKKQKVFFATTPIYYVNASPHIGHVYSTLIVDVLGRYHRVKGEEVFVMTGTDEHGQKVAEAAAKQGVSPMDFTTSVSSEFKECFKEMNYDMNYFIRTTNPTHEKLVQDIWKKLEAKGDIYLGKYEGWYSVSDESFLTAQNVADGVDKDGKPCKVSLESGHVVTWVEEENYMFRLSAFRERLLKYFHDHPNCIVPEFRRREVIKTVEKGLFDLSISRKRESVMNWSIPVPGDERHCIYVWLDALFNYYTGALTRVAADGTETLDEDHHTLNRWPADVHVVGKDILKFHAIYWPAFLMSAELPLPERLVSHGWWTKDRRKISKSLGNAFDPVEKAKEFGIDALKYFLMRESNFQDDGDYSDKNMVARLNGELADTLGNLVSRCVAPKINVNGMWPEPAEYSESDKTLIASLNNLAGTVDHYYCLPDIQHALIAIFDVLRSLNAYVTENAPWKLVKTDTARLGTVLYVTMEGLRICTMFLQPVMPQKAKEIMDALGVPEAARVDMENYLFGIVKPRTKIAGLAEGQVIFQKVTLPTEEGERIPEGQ

[2] = target: Protein translocase subunit SecA (Escherichia coli (strain K12)) (UniProt P10408); assay: Assay to Identify E. coli SecA ATPase Inhibitors; type: functional; design: scale not given: direction of the effect not stated beside the values; settings: 30 µM
Protein translocase subunit SecA (Escherichia coli (strain K12)), sequence (P10408 whole entry): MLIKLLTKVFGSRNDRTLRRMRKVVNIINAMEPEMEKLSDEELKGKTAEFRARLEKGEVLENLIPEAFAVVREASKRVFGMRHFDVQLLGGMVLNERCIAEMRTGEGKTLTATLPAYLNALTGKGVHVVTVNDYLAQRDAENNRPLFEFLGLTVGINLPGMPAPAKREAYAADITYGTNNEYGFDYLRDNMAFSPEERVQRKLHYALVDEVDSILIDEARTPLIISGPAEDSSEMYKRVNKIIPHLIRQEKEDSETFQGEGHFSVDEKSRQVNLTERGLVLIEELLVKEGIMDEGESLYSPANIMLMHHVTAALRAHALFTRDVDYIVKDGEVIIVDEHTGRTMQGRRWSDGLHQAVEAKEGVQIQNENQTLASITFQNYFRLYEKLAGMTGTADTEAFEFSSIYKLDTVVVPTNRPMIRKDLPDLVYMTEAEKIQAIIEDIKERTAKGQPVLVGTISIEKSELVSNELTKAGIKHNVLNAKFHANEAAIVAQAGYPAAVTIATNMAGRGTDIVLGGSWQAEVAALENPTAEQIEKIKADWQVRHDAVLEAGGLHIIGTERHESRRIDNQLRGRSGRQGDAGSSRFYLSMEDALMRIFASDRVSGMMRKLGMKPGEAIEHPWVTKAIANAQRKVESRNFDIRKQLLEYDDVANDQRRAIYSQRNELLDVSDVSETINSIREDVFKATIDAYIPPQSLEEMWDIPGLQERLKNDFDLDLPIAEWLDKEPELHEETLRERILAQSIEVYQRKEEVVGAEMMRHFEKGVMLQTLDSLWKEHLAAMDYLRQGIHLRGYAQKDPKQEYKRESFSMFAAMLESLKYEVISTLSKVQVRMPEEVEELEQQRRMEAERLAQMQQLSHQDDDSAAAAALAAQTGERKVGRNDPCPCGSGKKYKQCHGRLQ

[3] = target: T2, Ubiquitin-activating enzyme e1, putative (Leishmania donovani (strain BPK282A1)) (UniProt E9BSI1); assay: Leishmania donovani Ubiquitin Activating Enzyme (LdE1); type: functional; design: scale not given: direction of the effect not stated beside the values; settings: 30 µM
T2 sequence (whole entry): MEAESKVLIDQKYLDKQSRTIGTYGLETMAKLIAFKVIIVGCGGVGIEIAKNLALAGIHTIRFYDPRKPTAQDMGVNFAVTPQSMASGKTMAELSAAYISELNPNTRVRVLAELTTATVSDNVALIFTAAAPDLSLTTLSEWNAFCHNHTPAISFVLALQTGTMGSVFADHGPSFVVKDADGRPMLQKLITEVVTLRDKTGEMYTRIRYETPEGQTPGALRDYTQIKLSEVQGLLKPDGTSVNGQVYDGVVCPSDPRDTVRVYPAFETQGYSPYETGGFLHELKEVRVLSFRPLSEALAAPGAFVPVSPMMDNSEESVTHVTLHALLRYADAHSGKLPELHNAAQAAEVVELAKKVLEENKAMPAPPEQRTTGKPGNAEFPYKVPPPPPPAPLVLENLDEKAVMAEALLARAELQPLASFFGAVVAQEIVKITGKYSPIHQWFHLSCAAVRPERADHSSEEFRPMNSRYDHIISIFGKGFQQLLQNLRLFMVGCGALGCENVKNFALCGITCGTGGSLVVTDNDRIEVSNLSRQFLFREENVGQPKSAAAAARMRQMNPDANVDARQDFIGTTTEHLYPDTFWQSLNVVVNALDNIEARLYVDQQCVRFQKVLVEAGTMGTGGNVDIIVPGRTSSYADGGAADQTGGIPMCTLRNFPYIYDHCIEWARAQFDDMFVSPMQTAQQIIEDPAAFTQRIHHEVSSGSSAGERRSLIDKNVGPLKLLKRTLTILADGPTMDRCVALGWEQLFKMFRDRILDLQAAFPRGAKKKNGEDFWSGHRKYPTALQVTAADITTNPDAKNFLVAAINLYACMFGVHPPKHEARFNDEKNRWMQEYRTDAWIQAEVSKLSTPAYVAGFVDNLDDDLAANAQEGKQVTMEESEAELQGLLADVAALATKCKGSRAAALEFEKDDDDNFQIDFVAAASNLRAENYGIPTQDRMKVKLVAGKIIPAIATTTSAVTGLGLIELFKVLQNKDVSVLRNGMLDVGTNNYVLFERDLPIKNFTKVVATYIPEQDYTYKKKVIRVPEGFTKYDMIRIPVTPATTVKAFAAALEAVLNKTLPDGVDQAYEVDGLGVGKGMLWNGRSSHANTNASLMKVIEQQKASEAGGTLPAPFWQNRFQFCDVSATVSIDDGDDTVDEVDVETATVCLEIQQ

[4] = target: AMP-activated protein kinase, AMPK (Homo sapiens) (UniProt P54646+O43741+P54619+Q9UGJ0+Q9Y478+Q13131+Q9UGI9); assay: AMP-dependent Kinase enzyme assay. An in vitro enzyme assay that detects ADP turnover that is directly proportional to AMPK activity. This uses naive AMPK that is activated during the assay with MK-8722; type: functional; design: scale not given: direction of the effect not stated beside the values; settings: 30 µM
[5] = target: Sialic acid-binding Ig-like lectin 9 (Homo sapiens) (UniProt Q9Y336); assay: Hs-Siglec9 ALPHAscreen SOP 20170721; design: scale not given: direction of the effect not stated beside the values; settings: 10 µM
Sialic acid-binding Ig-like lectin 9 (Homo sapiens), sequence (Q9Y336 whole entry): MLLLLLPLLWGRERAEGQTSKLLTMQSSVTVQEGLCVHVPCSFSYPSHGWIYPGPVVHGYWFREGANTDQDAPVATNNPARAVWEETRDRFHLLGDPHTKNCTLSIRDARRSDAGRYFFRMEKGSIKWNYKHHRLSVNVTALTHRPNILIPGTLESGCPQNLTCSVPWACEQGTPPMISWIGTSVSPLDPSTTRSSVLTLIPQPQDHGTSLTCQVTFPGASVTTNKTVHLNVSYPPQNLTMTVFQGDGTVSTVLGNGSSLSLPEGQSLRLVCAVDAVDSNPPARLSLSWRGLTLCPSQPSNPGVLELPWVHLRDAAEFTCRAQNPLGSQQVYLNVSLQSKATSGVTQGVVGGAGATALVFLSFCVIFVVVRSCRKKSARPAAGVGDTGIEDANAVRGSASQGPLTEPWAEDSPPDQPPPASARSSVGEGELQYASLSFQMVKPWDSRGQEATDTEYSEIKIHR

[6] = system: Trypanosoma cruzi; assay: Trypanosoma cruzi phosphomannomutase and mannose-1-phosphate guanylyltransferase assay; type: functional; design: scale not given: direction of the effect not stated beside the values; settings: 10 µM
[7] = target: T3, Arginase-2, mitochondrial (Homo sapiens) (UniProt P78540); assay: in vitro enzyme assay to detect the production of urea directly proportional to the activity of Arginase II; type: functional; design: scale not given: in the data most compounds retested in dose-response had high values; settings: 33.3 µM
T3 sequence (whole entry): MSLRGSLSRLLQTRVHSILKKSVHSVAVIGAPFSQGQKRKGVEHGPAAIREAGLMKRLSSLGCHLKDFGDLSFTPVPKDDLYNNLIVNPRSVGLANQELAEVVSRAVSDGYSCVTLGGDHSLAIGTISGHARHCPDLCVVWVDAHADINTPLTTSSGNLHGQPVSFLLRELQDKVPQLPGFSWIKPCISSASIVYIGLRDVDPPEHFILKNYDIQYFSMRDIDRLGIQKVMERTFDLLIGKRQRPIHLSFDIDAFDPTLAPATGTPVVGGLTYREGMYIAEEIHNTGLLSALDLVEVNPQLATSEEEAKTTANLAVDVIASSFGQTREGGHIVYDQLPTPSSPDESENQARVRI

[8] = target: T4, Proteasome subunit beta (Trypanosoma cruzi) (UniProt O96673); assay: Trypanosoma cruzi proteasome chymotrypsin-like activity (TcProtChymo) assay.; type: functional; design: scale not given: in the data most compounds retested in dose-response had high values; settings: 9.37 µM
T4 sequence (whole entry): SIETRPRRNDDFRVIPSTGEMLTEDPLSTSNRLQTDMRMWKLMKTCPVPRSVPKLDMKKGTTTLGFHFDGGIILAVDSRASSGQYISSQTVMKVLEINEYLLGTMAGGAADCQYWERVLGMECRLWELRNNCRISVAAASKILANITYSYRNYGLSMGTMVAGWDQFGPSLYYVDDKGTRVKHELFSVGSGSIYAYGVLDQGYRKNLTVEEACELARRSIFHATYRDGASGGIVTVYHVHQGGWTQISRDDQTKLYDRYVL

[9] = organism: Homo sapiens; assay: To identify inhibition of the IFN signalling (Jak-Stat) pathway via expression of an eGFP reporter gene under the control of an IFN-stimulated response element (ISRE) containing MxA promoter.; type: functional; design: scale not given: direction of the effect not stated beside the values; settings: 30 µM
[10] = target: T5, Tyrosyl-tRNA synthetase, putative (Trypanosoma cruzi (strain CL Brener)) (UniProt Q4DSP6); assay: Trypanosoma cruzi tyrosyl tRNA synthetase (TcYRS) _High Tyrosine SOP; type: functional; design: scale not given: in the data most compounds retested in dose-response had high values; settings: 30 µM
T5 sequence (whole entry): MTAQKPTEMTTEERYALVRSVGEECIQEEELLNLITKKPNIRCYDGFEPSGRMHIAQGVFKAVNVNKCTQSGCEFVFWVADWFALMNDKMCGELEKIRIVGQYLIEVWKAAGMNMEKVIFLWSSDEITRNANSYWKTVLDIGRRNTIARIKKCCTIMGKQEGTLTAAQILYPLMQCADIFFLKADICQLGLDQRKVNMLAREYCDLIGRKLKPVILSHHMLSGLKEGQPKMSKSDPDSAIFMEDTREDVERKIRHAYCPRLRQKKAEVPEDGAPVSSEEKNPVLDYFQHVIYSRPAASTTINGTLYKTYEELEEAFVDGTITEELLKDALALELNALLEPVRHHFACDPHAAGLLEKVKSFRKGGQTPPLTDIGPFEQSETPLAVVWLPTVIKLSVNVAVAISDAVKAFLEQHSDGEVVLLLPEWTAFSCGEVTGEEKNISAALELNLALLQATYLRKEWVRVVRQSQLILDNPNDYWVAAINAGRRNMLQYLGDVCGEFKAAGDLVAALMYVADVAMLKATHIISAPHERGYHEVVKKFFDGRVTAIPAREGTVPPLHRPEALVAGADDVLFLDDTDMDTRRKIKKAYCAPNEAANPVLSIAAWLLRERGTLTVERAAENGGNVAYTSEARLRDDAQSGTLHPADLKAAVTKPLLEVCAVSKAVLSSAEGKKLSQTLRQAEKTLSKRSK

[11] = target: T5, Tyrosyl-tRNA synthetase, putative (Trypanosoma cruzi (strain CL Brener)); assay: Trypanosoma cruzi tyrosyl tRNA synthetase (TcYRS) SOP; type: functional; design: scale not given: direction of the effect not stated beside the values; settings: 30 µM
[12] = target: Chromo domain-containing protein 1 (Saccharomyces cerevisiae (strain ATCC 204508 / S288c) (Baker's yeast)) (UniProt P32657); assay: ScCHD-1 Enzyme Inhibition Assay; type: functional; design: scale not given: in the data most compounds retested in dose-response had high values; settings: 30 µM
Chromo domain-containing protein 1 (Saccharomyces cerevisiae (strain ATCC 204508 / S288c) (Baker's yeast)), sequence (P32657 whole entry, the tested form may be a part): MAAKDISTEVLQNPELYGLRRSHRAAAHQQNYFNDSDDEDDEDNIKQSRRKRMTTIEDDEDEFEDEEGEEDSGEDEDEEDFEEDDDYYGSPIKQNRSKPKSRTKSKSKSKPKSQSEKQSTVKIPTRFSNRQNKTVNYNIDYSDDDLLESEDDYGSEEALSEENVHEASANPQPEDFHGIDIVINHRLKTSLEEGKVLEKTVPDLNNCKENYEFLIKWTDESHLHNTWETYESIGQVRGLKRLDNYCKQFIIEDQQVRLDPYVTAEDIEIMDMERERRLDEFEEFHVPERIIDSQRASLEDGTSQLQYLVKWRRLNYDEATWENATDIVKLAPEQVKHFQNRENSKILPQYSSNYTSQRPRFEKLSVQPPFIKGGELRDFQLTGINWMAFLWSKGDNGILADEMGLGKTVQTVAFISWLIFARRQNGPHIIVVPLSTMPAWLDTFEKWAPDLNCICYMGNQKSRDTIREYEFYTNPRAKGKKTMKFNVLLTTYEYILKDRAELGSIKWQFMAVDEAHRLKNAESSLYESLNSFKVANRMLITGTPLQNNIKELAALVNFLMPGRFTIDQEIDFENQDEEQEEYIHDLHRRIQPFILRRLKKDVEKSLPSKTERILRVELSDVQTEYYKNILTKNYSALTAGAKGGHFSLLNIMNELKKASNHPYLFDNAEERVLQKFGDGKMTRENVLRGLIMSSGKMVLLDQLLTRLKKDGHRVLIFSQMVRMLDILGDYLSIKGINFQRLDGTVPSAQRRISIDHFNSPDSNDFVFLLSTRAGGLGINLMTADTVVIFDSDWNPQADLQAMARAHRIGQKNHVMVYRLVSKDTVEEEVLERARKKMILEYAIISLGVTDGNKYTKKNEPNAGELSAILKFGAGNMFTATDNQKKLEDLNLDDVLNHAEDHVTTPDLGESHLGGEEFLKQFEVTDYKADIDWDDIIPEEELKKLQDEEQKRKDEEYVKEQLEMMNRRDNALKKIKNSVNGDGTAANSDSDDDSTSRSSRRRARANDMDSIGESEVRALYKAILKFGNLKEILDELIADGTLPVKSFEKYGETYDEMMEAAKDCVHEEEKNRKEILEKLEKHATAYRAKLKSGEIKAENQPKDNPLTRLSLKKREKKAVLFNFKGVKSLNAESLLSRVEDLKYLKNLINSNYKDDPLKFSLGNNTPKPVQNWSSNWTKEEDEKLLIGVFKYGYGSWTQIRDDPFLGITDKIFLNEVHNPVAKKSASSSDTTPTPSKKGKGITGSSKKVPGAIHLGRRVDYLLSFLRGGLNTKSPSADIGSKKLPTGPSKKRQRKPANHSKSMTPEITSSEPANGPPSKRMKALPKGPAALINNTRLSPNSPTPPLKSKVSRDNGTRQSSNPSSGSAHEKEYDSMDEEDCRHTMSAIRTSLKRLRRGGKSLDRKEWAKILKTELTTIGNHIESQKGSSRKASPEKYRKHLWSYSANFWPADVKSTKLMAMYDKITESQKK

## CS(=O)(=O)N1CCN(c2ccc3ccc(C(=O)NC4CC4)cn23)CC1
[1]; BOTTOM 0.676888483, HILLSLOPE 1.632295337, MAX_EFFECT 62.22222222, TOP 67.77025413
  PXC50: 4.71
[1]; BOTTOM 0.960464126, HILLSLOPE 4.237364112, MAX_EFFECT 56.37583893, TOP 52.03393569
  PXC50: 4.89
[1]; BOTTOM 1.708048652, HILLSLOPE 3.091987727, MAX_EFFECT 59.02777778, TOP 55.32905726
  PXC50: 4.97
[1]; BOTTOM 3.037239637, HILLSLOPE 2.011804467, MAX_EFFECT 63.24110672, TOP 62.63598189
  PXC50: 4.98
[1]; BOTTOM -1.02344126, HILLSLOPE 1.263595064, MAX_EFFECT 66.72443674, TOP 100.0
  PXC50: 4.26

## Fc1cccc(N2C[C@H]3CCN(c4cccnc4)C[C@H]3C2)c1
[1]; MAX_EFFECT 35.84229391
  PXC50: < 4
[1]; MAX_EFFECT 42.57425743
  PXC50: < 4
[1]; MAX_EFFECT 45.65217391
  PXC50: < 4
[2]
  Percent Effect: -5.24%
[3]
  Percent Effect: -27%
[4]
  Percent Effect: 0.0628%
[5]
  Percent Effect: -4.58%
[6]
  Percent Effect: -1.95%
[7]
  Percent Effect: -1.67%
[8]
  Percent Effect: 9.38%
[9]
  Percent Effect: 31.8%
[10]
  Percent Effect: 23.8%
[11]
  Percent Effect: 25.6%
[12]
  Percent Effect: 3.63%

## O=C(NC1CC1)c1ccc2ccc(N3CCN(CC4CC4)CC3)n2c1
[1]; BOTTOM 0.467703885, HILLSLOPE 1.411799655, MAX_EFFECT 58.90736342, TOP 70.88537837
  PXC50: 4.49
[1]; BOTTOM 3.025092892, HILLSLOPE 1.100251625, MAX_EFFECT 63.9084507, TOP 101.8817942
  PXC50: 4.18
[1]; BOTTOM 3.903834548, HILLSLOPE 2.10176548, MAX_EFFECT 63.76811594, TOP 66.05792102
  PXC50: 4.72
[1]; BOTTOM -3.956247574, HILLSLOPE 1.036561065, MAX_EFFECT 73.83512545, TOP 100.0
  PXC50: 4.45
[1]; BOTTOM -4.174046537, HILLSLOPE 0.97706716, MAX_EFFECT 63.03630363, TOP 100.0
  PXC50: 4.22
[2]
  Percent Effect: 0.138%
[3]
  Percent Effect: 9.09%
[5]
  Percent Effect: 0.503%
[6]
  Percent Effect: 7.69%
[7]
  Percent Effect: -1.37%
[8]
  Percent Effect: 9.19%
[9]
  Percent Effect: -15.1%
[10]
  Percent Effect: 45.4%
[11]
  Percent Effect: 22.5%
[12]
  Percent Effect: -3.97%
